This is a sample that favours compounds with a hit; in the whole collection about 32% have one here.
PostGolgi ctrl: yeast control strain growth, post-Golgi counter-screen; AID 738; inhibition, % at 10 µM; actives 5% (n = 98,000); efflux-deficient yeast background strain, growth absorbance A615, 16 h
PostGolgi yeast: growth inhibition of a yeast mutant, post-Golgi transport screen; actives 0.9% (n = 98,000); AID 739; inhibition, % at 10 µM; post-Golgi transport phenotypic cell assay;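 further: yeast cells grown in 1536-well plates; yeast grown about 18 h at 30C before absorbance read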
CYP2C19 activ: increases human CYP2C19 enzyme activity. P33261. recombinant CYP2C19, luciferin-H EGE luminescence; active compounds read high; 0 = fully inhibited enzyme, 1 = untreated enzyme. activation factor at 5 µM. 96,000 tested, under 10 active. AID 1025;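 active means activation factor of at least 2 at 5 µM in the primary screen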;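 further: 0 = wells with 2.5 mM tranylcypromine and 1 = vehicle-only wells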
CYP2C19 inhib: blocks human cytochrome P450 2C19. P33261. CYP2C19 Supersomes, luciferin-H EGE luminescence, 30 min. inhibition, % at 5 µM. actives 21% (n = 96,000). AID 778;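 active means CYP2C19 inhibition above a set limit at 5 µM in the primary screen, cut at about 50% in these data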;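 further: plate controls were negative control wells for no effect and 2.5 mM tranylcypromine positive control for full effect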
CYP2C9 act: increases human cytochrome P450 2C9 activity | P11712 | activation factor at 5 µM | actives 1.4% (n = 96,000) | recombinant CYP2C9, luciferin-H conversion, luminescence; active compounds read high; factor 1 = untreated enzyme, 0 = blocked | AID 1024;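 active means activation factor of 2 or more for CYP2C9 at a 5 µM dose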;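 further: 0 = sulfaphenazole-blocked wells and 1 = vehicle-only wells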
Target sequence (P11712 whole entry, looked up): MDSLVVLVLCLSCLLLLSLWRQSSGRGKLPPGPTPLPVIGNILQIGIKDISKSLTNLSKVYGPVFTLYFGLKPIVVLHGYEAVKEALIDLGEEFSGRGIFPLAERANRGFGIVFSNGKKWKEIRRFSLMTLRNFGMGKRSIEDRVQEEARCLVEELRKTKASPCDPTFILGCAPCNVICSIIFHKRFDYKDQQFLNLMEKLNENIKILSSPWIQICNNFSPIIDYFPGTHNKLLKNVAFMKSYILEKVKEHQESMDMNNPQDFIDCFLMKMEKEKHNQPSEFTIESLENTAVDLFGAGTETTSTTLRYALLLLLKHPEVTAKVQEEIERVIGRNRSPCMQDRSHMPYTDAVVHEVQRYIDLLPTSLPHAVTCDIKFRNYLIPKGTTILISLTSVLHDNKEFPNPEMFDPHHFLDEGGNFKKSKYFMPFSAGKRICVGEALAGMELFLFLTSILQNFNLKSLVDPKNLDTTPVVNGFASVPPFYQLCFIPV
CYP2C9 inhib: human CYP2C9 inhibition; P11712; CYP2C9 Supersomes, luciferin-H conversion, luminescence; inhibition, % at 5 µM; actives 20% (n = 96,000); AID 777;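 active means blocking of liver enzyme CYP2C9 beyond about 50% at 5 µM, limit read from the data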
* hit, by the source's call; . = not tested or not shown. Unless noted, no stated cut-off is given here; in the data, active means inhibition above about 30%; inactive means the rest.

SMILES | PostGolgi ctrl | PostGolgi yeast | CYP2C19 activ | CYP2C19 inhib | CYP2C9 act | CYP2C9 inhib
COc1ccc(-c2nnc(SCC(=O)NCc3ccco3)n2C)cc1 | 9 | 1 | 1 | 0 | 0.9 | 7
Cc1ccc(N2C(=O)C3ON(c4ccccc4)C(c4ccncc4)C3C2=O)c(C)c1 (centres undefined) | 10 | 20 | 0 | 100* | 0 | 95*
S=C(c1ccc(-c2ccc(Cl)c(Cl)c2)o1)N1CCOCC1 | 17 | -7 | 0.1 | 88* | 0.1 | 89*
COc1ccc(NC(=O)CSc2nccn2-c2cccc(OC)c2)cc1 | 7 | 7 | 0.4 | 59* | 0.3 | 70*
Cc1cc(/C=N\NC(=O)CC(=O)NC2CCCCC2)c(C)n1-c1ccc(Cl)cc1 | 26 | 0 | 0.9 | 11 | 0.5 | 47
CCOc1ccc(CCNC(=O)C2CCC(=O)N2C2CCCCC2)cc1OCC (centres undefined) | 36* | -3 | 0.4 | 64* | 0.8 | 20
CCc1c(C(=O)NCCc2ccc(OC)c(OC)c2)[nH]c(C)c1C(C)=O | 11 | -10 | 0.8 | 19 | 0.6 | 37
OC(c1ccc(Cl)cc1)C(O)c1nc2ccccc2[nH]1 (centres undefined) | 1 | 20 | 0.2 | 77* | 1 | 1
CCN1CCN(c2ncnc3c2sc(=S)n3-c2ccccc2)CC1 | 9 | 2 | 0.9 | 10 | 0.9 | 12
COCCNC(=O)CN1CCN(C(c2ccccc2)c2ccccc2)CC1 | 9 | 15 | 0.9 | 7 | 0.8 | 18
CCOC(=O)C1CCCN(C(=O)c2ccc(C)cc2O)C1 (centres undefined) | 11 | -7 | 0.2 | 81* | 0.7 | 25
CC1=CC(=NOC(=O)/C=C/c2ccccc2)C=C(C)C1=O | -3 | 0 | 1 | 0 | 1.1 | -8
CCOc1ccc(S(=O)(=O)Nc2ccccc2C(=O)NCC2CCCO2)cc1 (centres undefined) | -7 | 6 | 0.3 | 71* | 0.7 | 35
CCOC(=O)C1=C(C)NC(=O)NC1c1cn(-c2ccccc2)nc1-c1cccs1 (centres undefined) | 20 | -8 | 0.4 | 56* | 0.2 | 80*
O=C(Cn1c(CN2CCCCC2)nc2ccccc2c1=O)NC1CCCCC1 | 3 | 6 | . | . | . | .
COc1ccc(NC(=O)N(Cc2cc3cc(OC)ccc3[nH]c2=O)CC2CCCO2)cc1 (centres undefined) | 36* | 0 | 1 | -4 | 0.8 | 23
CCNc1nc(NC(C)C)nc(Oc2ccc(OCCOc3ccc(C)cc3)nn2)n1 | 9 | -4 | 0.6 | 40 | 0.7 | 28
Cc1nn(C)c(Oc2cccc(Cl)c2)c1C(=O)O | 6 | 7 | 0.9 | 6 | 0.9 | 9
O=C(CSc1ncnc2nc[nH]c12)NCCc1ccccc1 | -1 | -5 | 0.9 | 6 | 1 | -3
CCOC(=O)C1CCN(S(=O)(=O)c2ccc(-n3cnnn3)c(C)c2)CC1 | 2 | 17 | 0.9 | 15 | 1.1 | -14
Cc1ccc(C)c(-n2c(SCC(=O)Nc3nonc3C)nnc2-c2ccoc2C)c1 | 12 | -3 | 0.6 | 36 | 0.2 | 82*
CCOC(=O)CNC(=O)C(=O)c1c(O)[nH]c2ccccc12 | -7 | -7 | 1 | 3 | 1 | -5
CC(=O)NCC(=O)OCN1C(=O)c2ccccc2C1=O | 13 | 4 | . | . | . | .
O=C(NCc1cn2ccsc2n1)c1cccc(C(F)(F)F)c1 | 11 | -14 | 0.9 | 10 | 1.3 | -26
CC(C)(C)c1cnnn1-c1ccc(NC(=O)c2ccc3c(c2)OCO3)cc1 | 27 | 0 | 0.7 | 33 | 0.7 | 27
SMILES | PostGolgi ctrl | PostGolgi yeast | CYP2C19 activ | CYP2C19 inhib | CYP2C9 act | CYP2C9 inhib
C=CCNCC#CCOc1ccc(OC)cc1 | -4 | 5 | 0.2 | 76* | 0.9 | 13
CCc1cc(=O)oc2cc(OCC(=O)N3CCc4ccccc43)ccc12 | . | . | 0.8 | 19 | 0.9 | 7
CCOC(=O)C(CCCOc1ccccc1)C(=O)OCC | 5 | 7 | 0.8 | 20 | 1 | 5
COc1cc(CNCCc2c[nH]c3ccccc23)ccc1OCc1ccccc1F | 5 | -4 | 0.6 | 37 | 0.9 | 11
CCOc1cccc2cc(-c3nnc(NCc4ccco4)s3)c(=O)oc12 | 5 | -9 | 0.9 | 10 | 2.9* | -190
CC1(C)N=C(SCC(=O)Nc2ccc(Cl)cc2)C(c2ccccc2)=N1 | 21 | 12 | 0.2 | 77* | 0.3 | 68*
COc1ccc(Cl)cc1CSc1n[nH]c(C)n1 | 14 | 6 | 0.1 | 88* | 0.8 | 15
COC(=O)CSc1nnc(-c2cccnc2)n1-c1cccc(OC)c1 | -1 | -3 | 0.7 | 31 | 0.9 | 13
CCN(CC)S(=O)(=O)c1cccc(-c2cn3cc(C)ccc3n2)c1 | 4 | 23 | 0.4 | 61* | 0.3 | 67*
O=C(CSc1n[nH]c(-c2cccs2)n1)N1CCN(S(=O)(=O)c2ccc3ccccc3c2)CC1 | 14 | 0 | 0.8 | 23 | 1 | 2
O=C(NCCCO)c1ccc2[nH]c3ccccc3c2c1 | -2 | 13 | 0.4 | 64* | 0.7 | 32
CCOC(=O)c1ccccc1NS(=O)(=O)c1ccc(OCC)cc1 | 17 | 0 | 0.3 | 70* | 0.6 | 40
Cc1cc2c(ncn2C(C)C)c(N)c1C | 14 | 8 | 0.5 | 48 | 1 | -3
CCCCN(C(=O)CNC(=O)c1ccco1)C(C(=O)NC1CCCCC1)c1ccc(OC)cc1OC (centres undefined) | 3 | 4 | 0.8 | 16 | 0.9 | 8
CCc1cc(C(=O)Cc2nc3ccccc3[nH]2)c(O)cc1O | 0 | -1 | 0.1 | 87* | 0.5 | 54*
CCN(CC)S(=O)(=O)c1cccc(C(=O)OCc2cc(=O)n3nc(C)sc3n2)c1 | 3 | 7 | 0.8 | 23 | 0.4 | 55*
CC1=CCC(COC(=O)Nc2ccccc2)CC1 (centres undefined) | 31* | 1 | 0.5 | 46 | 0.9 | 8
CC(C)(C)C(=O)Nc1nc(C2CCCN2S(=O)(=O)c2ccc(Cl)cc2)cs1 (centres undefined) | 4 | -5 | 0 | 100* | 0 | 100*
COCCn1c(SCC(=O)N2CCCc3ccccc32)nc2cccnc21 | 8 | -3 | 0.5 | 46 | 1 | -1
Cc1ccc(-c2nc3cnccn3c2Nc2ccc3c(c2)OCO3)cc1 | 10 | 5 | 0.2 | 78* | 0.1 | 86*
O=C(CN1C(=O)COc2ccccc21)c1ccc(Cl)cc1 | 8 | -4 | 0 | 98* | 0.1 | 86*
COc1ccc2oc(C)c(C(=O)NN)c2c1 | 11 | -9 | 1.1 | -10 | 0.9 | 9
CCOC(=O)c1cc2c(nc1N)CC(C)(CC)OC2 (centres undefined) | -1 | -15 | 0.1 | 92* | 0.7 | 32
Cc1cccc(C)c1N(CC(=O)Nc1cc(Cl)ccc1Oc1ccccc1)S(C)(=O)=O | 50* | 3 | 1 | -4 | 0.3 | 66*

Bioassay records from PubChem BioAssay.
